Test results: PubChem BioAssay (NCATS)
Inconclusive results are not listed. Calls of active or inactive are those of the source. The call rests on the fitted dose curve; in most records, active means well fitted cell-killing curve with a large enough effect; inconclusive means small, poorly fitted or top-dose-only effect, or effect the other way; inactive means flat fitted curve, though single readings scatter. Where a SMILES comes first, the peptide text is derived from it. [ ]: non-standard residue; d: D form. ξ: configuration not given here. ξPhe(βξ-Me) = CC(c1ccccc1)C(N)C(=O)O; GABA = NCCCC(=O)O

Key:
Assay in all cases: Primary qHTS to identify gynecologic anti-cancer compounds using libraries of approved drugs and bioactive compounds (AID 1345084); further: nearly all actives have a fitted effect of over 55% in size
C33A = settings: Gynecologic cancer cell panel viability, ATPlite luminescence, 48 h; series mostly up to 57.5 µM
Method in brief: (§1)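 Cells, 1,000 per well, plated 16 h, then exposed 48 h at 37 C to compounds. Viability by ATPlite luminescence after 15 min at room temperature.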

CAOV3 = settings: Gynecologic cancer cell panel viability, ATPlite luminescence, 48 h; series mostly up to 57.5 µM
Method in brief: as §1

CASKI = settings: Gynecologic cancer cell panel viability, ATPlite luminescence, 48 h; series mostly up to 57.5 µM
Method in brief: as §1

Es-2 = settings: Gynecologic cancer cell panel viability, ATPlite luminescence, 48 h; series mostly up to 57.5 µM
Method in brief: as §1

HeLa = settings: Gynecologic cancer cell panel viability, ATPlite luminescence, 48 h; series mostly up to 57.5 µM
Method in brief: as §1

Hek293T = settings: Gynecologic cancer cell panel viability, ATPlite luminescence, 48 h, control line for the selectivity index; series mostly up to 57.5 µM
Method in brief: as §1

JEG-3 = settings: Gynecologic cancer cell panel viability, ATPlite luminescence, 48 h; series mostly up to 57.5 µM
Method in brief: as §1

OV90 = settings: Gynecologic cancer cell panel viability, ATPlite luminescence, 48 h; series mostly up to 57.5 µM
Method in brief: as §1

PA-1 = settings: Gynecologic cancer cell panel viability, ATPlite luminescence, 48 h; series mostly up to 57.5 µM
Method in brief: as §1

SKOV3 = settings: Gynecologic cancer cell panel viability, ATPlite luminescence, 48 h; series mostly up to 57.5 µM
Method in brief: as §1

Tov-21-G = settings: Gynecologic cancer cell panel viability, ATPlite luminescence, 48 h; series mostly up to 57.5 µM
Method in brief: as §1

Tov112D = settings: Gynecologic cancer cell panel viability, ATPlite luminescence, 48 h; series mostly up to 57.5 µM
Method in brief: as §1
On the % scale 0 is the no-effect control and ±100 the full control effect.

CN1CCc2nc(C(=O)N[C@@H]3C[C@@H](C(=O)N(C)C)CC[C@@H]3NC(=O)C(=O)Nc3ccc(Cl)cn3)sc2C1
inactive: Potency (C33A) | Potency (CAOV3) | Potency (CASKI) | Potency (Es-2) | Potency (HeLa) | Potency (Hek293T) | Potency (JEG-3) | Potency (OV90) | Potency (PA-1) | Potency (SKOV3) | Potency (Tov-21-G) | Potency (Tov112D)

C=C1CC[C@H]2[C@@](C)(CCC(O)[C@@]2(C)CO)[C@@H]1CCC1=CCOC1=O (stereo partly specified)
inactive: Potency (C33A) | Potency (CAOV3) | Potency (CASKI) | Potency (Es-2) | Potency (HeLa) | Potency (Hek293T) | Potency (JEG-3) | Potency (OV90) | Potency (PA-1) | Potency (SKOV3) | Potency (Tov-21-G) | Potency (Tov112D)

CC(=O)O[C@H]1[C@H](O[C@H]2[C@@H]3C=CO[C@@H](O[C@@H]4O[C@H](CO)[C@@H](O)[C@H](O)[C@H]4O)[C@@H]3[C@@]3(CO)O[C@@H]23)O[C@@H](C)[C@H](OC(=O)/C=C/c2ccccc2)[C@H]1OC(=O)/C=C/c1ccccc1
inactive: activity change, negative = cytotoxicity (C33A) 1.54% [at 11.6 µM] | activity change, negative = cytotoxicity (CAOV3) 23.2% [at 11.6 µM] | activity change, negative = cytotoxicity (CASKI) 9.13% [at 11.6 µM] | activity change, negative = cytotoxicity (Es-2) 2.44% [at 11.6 µM] | activity change, negative = cytotoxicity (HeLa) -1.93% [at 11.6 µM] | activity change, negative = cytotoxicity (Hek293T) -2.9% [at 11.6 µM] | activity change, negative = cytotoxicity (JEG-3) -3.47% [at 11.6 µM] | activity change, negative = cytotoxicity (OV90) 3.4% [at 11.6 µM] | activity change, negative = cytotoxicity (PA-1) 16.9% [at 11.6 µM] | activity change, negative = cytotoxicity (SKOV3) 5.38% [at 11.6 µM] | activity change, negative = cytotoxicity (Tov-21-G) -0.504% [at 11.6 µM] | activity change, negative = cytotoxicity (Tov112D) 5.71% [at 11.6 µM]

CC(C)c1ccc2c(c1)C(=O)CC1[C@@](C)(C(=O)O)CCC[C@]21C (stereo partly specified)
inactive: Potency (C33A) | Potency (CAOV3) | Potency (CASKI) | Potency (Es-2) | Potency (HeLa) | Potency (Hek293T) | Potency (JEG-3) | Potency (OV90) | Potency (PA-1) | Potency (SKOV3) | Potency (Tov-21-G) | Potency (Tov112D)

COc1ccc(C2COc3cc(O)ccc3C2)c(O)c1 (stereo unspecified)
inactive: Potency (C33A) | Potency (CAOV3) | Potency (CASKI) | Potency (Es-2) | Potency (HeLa) | Potency (Hek293T) | Potency (JEG-3) | Potency (OV90) | Potency (PA-1) | Potency (SKOV3) | Potency (Tov-21-G) | Potency (Tov112D)

C=C1C(=O)OC2CC3(C)C(CC12)C(C)=CC(O)C3OC(C)=O (stereo unspecified)
inactive: Potency (C33A) | Potency (CAOV3) | Potency (CASKI) | Potency (Es-2) | Potency (HeLa) | Potency (Hek293T) | Potency (JEG-3) | Potency (OV90) | Potency (PA-1) | Potency (SKOV3) | Potency (Tov-21-G) | Potency (Tov112D)

CC1NC(=O)CCCNC(=O)C(Cc2c[nH]c3ccccc23)NC(=O)C(C)NC(=O)C(C(C)C)NC(=O)C(C(C)c2ccccc2)NC(=O)C(C(C)C)NC1=O (stereo not drawn) (cyclo([GABA]AV[ξPhe(βξ-Me)]VAW); configuration not given here)
inactive: Potency (C33A) | Potency (CAOV3) | Potency (CASKI) | Potency (Es-2) | Potency (HeLa) | Potency (Hek293T) | Potency (JEG-3) | Potency (OV90) | Potency (PA-1) | Potency (SKOV3) | Potency (Tov-21-G) | Potency (Tov112D)

CC1(C)CC[C@]2(C(=O)O[C@@H]3O[C@H](CO)[C@@H](O)[C@H](O)[C@H]3O)CC[C@]3(C)C(=CCC4[C@@]5(C)C[C@@H](O)[C@H](O)[C@](C)(C=O)C5CC[C@]43C)[C@@H]2[C@@H]1O (stereo partly specified)
inactive: Potency (C33A) | Potency (CAOV3) | Potency (CASKI) | Potency (Es-2) | Potency (HeLa) | Potency (Hek293T) | Potency (JEG-3) | Potency (OV90) | Potency (PA-1) | Potency (SKOV3) | Potency (Tov-21-G) | Potency (Tov112D)

CC1=C(CCC(C)O[C@@H]2O[C@H](CO)[C@@H](O)[C@H](O)[C@H]2O)C(C)(C)CCC1=O (stereo partly specified)
inactive: Potency (C33A) | Potency (CAOV3) | Potency (CASKI) | Potency (Es-2) | Potency (HeLa) | Potency (Hek293T) | Potency (JEG-3) | Potency (OV90) | Potency (PA-1) | Potency (SKOV3) | Potency (Tov-21-G) | Potency (Tov112D)

Cn1nc(C(C)(C)C)cc1C(=O)NC(Cc1cccc(Cl)c1)C(=O)NCC#N (stereo unspecified)
inactive: Potency (C33A) | Potency (CAOV3) | Potency (CASKI) | Potency (Es-2) | Potency (HeLa) | Potency (Hek293T) | Potency (JEG-3) | Potency (OV90) | Potency (PA-1) | Potency (SKOV3) | Potency (Tov-21-G) | Potency (Tov112D)

C=C(C(=O)O)C1CC(O)C2(C)CCCC(=C)C2C1 (stereo unspecified)
inactive: Potency (C33A) | Potency (CAOV3) | Potency (CASKI) | Potency (Es-2) | Potency (HeLa) | Potency (Hek293T) | Potency (JEG-3) | Potency (OV90) | Potency (PA-1) | Potency (SKOV3) | Potency (Tov-21-G) | Potency (Tov112D)

CC[C@H]1OC(=O)[C@H](C)[C@@H](O[C@H]2C[C@@](C)(OC)[C@@H](O)[C@H](C)O2)[C@H](C)[C@@H](O[C@@H]2O[C@H](C)C[C@H](N(C)C)[C@H]2O)[C@](C)(O)C[C@@H](C)C(=O)[C@H](C)[C@H]2OC(=O)O[C@@]21C
inactive: Potency (C33A) | Potency (CAOV3) | Potency (CASKI) | Potency (Es-2) | Potency (HeLa) | Potency (Hek293T) | Potency (JEG-3) | Potency (OV90) | Potency (PA-1) | Potency (SKOV3) | Potency (Tov-21-G) | Potency (Tov112D)

C[C@H](N)C(=O)N[C@@H](Cc1ccc(O)cc1)C(=O)N1CCC[C@H]1C(=O)NCC(=O)N[C@@H](CCCCN)C(=O)N[C@@H](Cc1ccccc1)C(N)=O
inactive: activity change, negative = cytotoxicity (C33A) 10.6% [at 11.6 µM] | activity change, negative = cytotoxicity (CAOV3) 7.8% [at 11.6 µM] | activity change, negative = cytotoxicity (CASKI) 6.63% [at 11.6 µM] | activity change, negative = cytotoxicity (Es-2) 2.05% [at 11.6 µM] | activity change, negative = cytotoxicity (HeLa) 3.06% [at 11.6 µM] | activity change, negative = cytotoxicity (Hek293T) 13% [at 11.6 µM] | activity change, negative = cytotoxicity (JEG-3) 1.3% [at 11.6 µM] | activity change, negative = cytotoxicity (OV90) 1.27% [at 11.6 µM] | activity change, negative = cytotoxicity (PA-1) 3.5% [at 11.6 µM] | activity change, negative = cytotoxicity (SKOV3) 32.3% [at 11.6 µM] | activity change, negative = cytotoxicity (Tov-21-G) 1.95% [at 11.6 µM] | activity change, negative = cytotoxicity (Tov112D) 5.22% [at 11.6 µM]
